Laboratory results reported in PubChem BioAssay (NCI).
About 83,000 compounds went through this panel and 20% of them were active in at least one assay; those are over-represented in the sample as a whole.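 Negative percent growth values reflect cell death: -40 means 40% of the cells present at the start died, and -100 means all died.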 Active and inactive are the calls of the source. Rule for the calls: active = growth percent below 10; inactive = the rest.

Columns and labels:
Experiment in all cases: NCI-60 one-dose screen, 48 h (100 = growth as untreated, 0 = no growth, -100 = all killed)
Conditions in all cases: 10 µM
SK-MEL-2 melanoma = test system: SK-MEL-2 melanoma
EKVX NSCLC = test system: EKVX NSCLC
SN12C renal = test system: SN12C renal
UO-31 renal = test system: UO-31 renal
TK-10 renal = test system: TK-10 renal
ACHN renal = test system: ACHN renal
CAKI-1 renal = test system: CAKI-1 renal
A498 renal = test system: A498 renal
CCRF-CEM leukemia = test system: CCRF-CEM leukemia
MOLT-4 leukemia = test system: MOLT-4 leukemia
SR leukemia = test system: SR leukemia
RPMI-8226 leukemia = test system: RPMI-8226 leukemia
OVCAR-8 ovarian = test system: OVCAR-8 ovarian
OVCAR-5 ovarian = test system: OVCAR-5 ovarian
OVCAR-4 ovarian = test system: OVCAR-4 ovarian
SK-OV-3 ovarian = test system: SK-OV-3 ovarian
IGROV1 ovarian = test system: IGROV1 ovarian
OVCAR-3 ovarian = test system: OVCAR-3 ovarian
NCI/ADR-RES ovarian = test system: NCI/ADR-RES ovarian
HS 578T breast = test system: HS 578T breast

Measured: growth

N#Cc1ccc(NC(=O)CSc2ccc(-c3ccc(Br)cc3)nn2)cc1
inactive: SK-MEL-2 melanoma 57.9% | EKVX NSCLC 72.4% | SN12C renal 73.5% | UO-31 renal 54.6% | TK-10 renal 103% | ACHN renal 64.5% | CAKI-1 renal 67.2% | A498 renal 89.4% | CCRF-CEM leukemia 57.9% | MOLT-4 leukemia 42.6% | SR leukemia 46.6% | RPMI-8226 leukemia 57.6% | OVCAR-8 ovarian 76.3% | OVCAR-5 ovarian 88.2% | OVCAR-4 ovarian 59% | SK-OV-3 ovarian 86.1% | IGROV1 ovarian 74.6% | OVCAR-3 ovarian 76.6% | NCI/ADR-RES ovarian 35.7%

Brc1ccc(N/N=C/c2c[nH]c3ccccc23)nc1
active: UO-31 renal 2.76% | CCRF-CEM leukemia 6.57% | SR leukemia 2.45% | RPMI-8226 leukemia 2.19% | IGROV1 ovarian 1.99% | NCI/ADR-RES ovarian 5.81%
inactive: SK-MEL-2 melanoma 83.6% | EKVX NSCLC 24.4% | SN12C renal 15.3% | TK-10 renal 70% | ACHN renal 27.5% | CAKI-1 renal 25.9% | A498 renal 43% | MOLT-4 leukemia 18% | OVCAR-8 ovarian 44.3% | OVCAR-5 ovarian 45.4% | OVCAR-4 ovarian 41.5% | SK-OV-3 ovarian 71% | OVCAR-3 ovarian 19.5%

Cc1ccc(-c2nc(Nc3ccc(C)c(S(N)(=O)=O)c3)c3ccccc3n2)cc1
inactive: SK-MEL-2 melanoma 118% | EKVX NSCLC 81.1% | SN12C renal 69% | UO-31 renal 85.9% | TK-10 renal 120% | ACHN renal 64.1% | CAKI-1 renal 91% | A498 renal 106% | CCRF-CEM leukemia 85.1% | MOLT-4 leukemia 71.5% | RPMI-8226 leukemia 87% | OVCAR-8 ovarian 45.9% | OVCAR-5 ovarian 94% | OVCAR-4 ovarian 70.1% | SK-OV-3 ovarian 125% | IGROV1 ovarian 87.5% | OVCAR-3 ovarian 57% | HS 578T breast 102% | NCI/ADR-RES ovarian 60.3%
active: SR leukemia 3.79%

N#C/C(=C\c1ccc(N(c2ccccc2)c2ccccc2)cc1)C(N)=O
active: TK-10 renal -37.7% | CAKI-1 renal -24% | A498 renal -99.8% | OVCAR-5 ovarian -60.6% | OVCAR-4 ovarian 4.67% | IGROV1 ovarian -21.2% | OVCAR-3 ovarian 3.69%
inactive: SK-MEL-2 melanoma 23.5% | EKVX NSCLC 90.2% | SN12C renal 90.5% | UO-31 renal 49.9% | ACHN renal 88% | CCRF-CEM leukemia 59.9% | MOLT-4 leukemia 56% | SR leukemia 69.1% | RPMI-8226 leukemia 19.8% | OVCAR-8 ovarian 75.1% | SK-OV-3 ovarian 56% | NCI/ADR-RES ovarian 57.4%

CN1CCN(Cc2ccc(NC(=O)c3cncc(C#Cc4cnc5ccc(N[C@@H]6CCOC6)nn45)c3)cc2C(F)(F)F)CC1
active: SK-MEL-2 melanoma -94.3% | EKVX NSCLC -99.6% | SN12C renal -98.6% | UO-31 renal -98.6% | TK-10 renal -82.2% | ACHN renal -100% | CAKI-1 renal -98.1% | A498 renal -97.6% | CCRF-CEM leukemia -4.84% | MOLT-4 leukemia -19% | SR leukemia -18.5% | RPMI-8226 leukemia -24.1% | OVCAR-8 ovarian -96.2% | OVCAR-5 ovarian -91.6% | OVCAR-4 ovarian -66.3% | SK-OV-3 ovarian -83.1% | IGROV1 ovarian -91.6% | HS 578T breast -41% | NCI/ADR-RES ovarian -77.5%

COc1cc(/C=C/C(=O)c2ccc(C(F)(F)F)cc2)ccc1Oc1nc(Nc2ccc(F)cc2)nc(N(C)C)n1
inactive: SK-MEL-2 melanoma 78.4% | EKVX NSCLC 66% | SN12C renal 69.6% | UO-31 renal 50.3% | TK-10 renal 88.5% | ACHN renal 84.2% | CAKI-1 renal 69.6% | A498 renal 94.4% | CCRF-CEM leukemia 64.8% | MOLT-4 leukemia 40.7% | SR leukemia 30.4% | RPMI-8226 leukemia 13.5% | OVCAR-8 ovarian 85% | OVCAR-5 ovarian 92.7% | SK-OV-3 ovarian 103% | IGROV1 ovarian 91.4% | OVCAR-3 ovarian 79.6% | HS 578T breast 91.6% | NCI/ADR-RES ovarian 66.7%

Cc1cc(C)nc(NS(=O)(=O)c2ccc(N/C(N)=N/c3nccc(-c4ccccc4)n3)cc2)n1
inactive: SK-MEL-2 melanoma 89.5% | EKVX NSCLC 43% | SN12C renal 73.6% | UO-31 renal 34.7% | TK-10 renal 76.4% | ACHN renal 61.7% | CAKI-1 renal 43.6% | A498 renal 71.2% | CCRF-CEM leukemia 67.7% | MOLT-4 leukemia 38.8% | SR leukemia 53.8% | RPMI-8226 leukemia 60.8% | OVCAR-8 ovarian 77.7% | OVCAR-5 ovarian 76.1% | SK-OV-3 ovarian 52.9% | IGROV1 ovarian 38.9% | OVCAR-3 ovarian 86.8% | HS 578T breast 48.1% | NCI/ADR-RES ovarian 84.5%

O=C(CSc1nnc(-c2c[nH]c3ccccc23)n1-c1ccccc1)Nc1ccc(C(=O)/C=C/c2ccccc2Cl)cc1
inactive: SK-MEL-2 melanoma 93.5% | EKVX NSCLC 67.2% | SN12C renal 84.5% | UO-31 renal 51.6% | TK-10 renal 103% | ACHN renal 74.5% | CAKI-1 renal 74% | A498 renal 101% | CCRF-CEM leukemia 88.2% | MOLT-4 leukemia 55.6% | SR leukemia 71.6% | RPMI-8226 leukemia 40.3% | OVCAR-8 ovarian 61.7% | OVCAR-5 ovarian 101% | OVCAR-4 ovarian 79.1% | SK-OV-3 ovarian 95.2% | IGROV1 ovarian 95.1% | OVCAR-3 ovarian 80.6% | HS 578T breast 86.4% | NCI/ADR-RES ovarian 92.4%

COc1cccc(-c2ccnc(/N=C(\N)Nc3ccc(S(=O)(=O)Nc4nc(C)cc(C)n4)cc3)n2)c1
inactive: SK-MEL-2 melanoma 100% | EKVX NSCLC 92.7% | SN12C renal 100% | UO-31 renal 64.1% | TK-10 renal 111% | ACHN renal 97.3% | CAKI-1 renal 80.4% | A498 renal 114% | CCRF-CEM leukemia 98.5% | MOLT-4 leukemia 101% | SR leukemia 100% | RPMI-8226 leukemia 90.1% | OVCAR-8 ovarian 102% | OVCAR-5 ovarian 107% | OVCAR-4 ovarian 96% | SK-OV-3 ovarian 84% | IGROV1 ovarian 83.4% | OVCAR-3 ovarian 99.3% | NCI/ADR-RES ovarian 103%

CN1CCN(Cc2ccc(NC(=O)c3cncc(C#Cc4cnc5ccc(N[C@H]6CCOC6)nn45)c3)cc2C(F)(F)F)CC1
active: SK-MEL-2 melanoma -94.3% | EKVX NSCLC -99.4% | SN12C renal -93.1% | UO-31 renal -95.6% | TK-10 renal -69.8% | ACHN renal -100% | CAKI-1 renal -96.7% | A498 renal -94.7% | CCRF-CEM leukemia -2.23% | MOLT-4 leukemia -9.84% | SR leukemia -21.7% | RPMI-8226 leukemia -35.1% | OVCAR-8 ovarian -94.4% | OVCAR-5 ovarian -72% | OVCAR-4 ovarian -65.3% | SK-OV-3 ovarian -63.8% | IGROV1 ovarian -74.6% | OVCAR-3 ovarian -93.7%
inactive: NCI/ADR-RES ovarian 13.7%

COc1cc2c(c(OC)c1OC)C(=O)CC(c1cccc(NC(=O)c3cccc(N)c3)c1)O2 (configuration not stated)
inactive: SK-MEL-2 melanoma 85.2% | EKVX NSCLC 91.9% | SN12C renal 74.3% | UO-31 renal 58.6% | TK-10 renal 118% | ACHN renal 84.6% | CAKI-1 renal 65.9% | A498 renal 98.8% | CCRF-CEM leukemia 49.4% | MOLT-4 leukemia 43.1% | SR leukemia 47.7% | RPMI-8226 leukemia 57.4% | OVCAR-8 ovarian 55% | OVCAR-5 ovarian 123% | OVCAR-4 ovarian 64.1% | SK-OV-3 ovarian 107% | IGROV1 ovarian 86.7% | HS 578T breast 90.3% | NCI/ADR-RES ovarian 68.2%

COc1cc(/C=C/C(=O)c2cc(OC)c(OC)c(OC)c2)ccc1Oc1nc(Nc2ccc(F)cc2)nc(N(C)C)n1
active: SK-MEL-2 melanoma -49.4% | SN12C renal -89.3% | UO-31 renal -100% | ACHN renal -82.3% | A498 renal -1.01% | CCRF-CEM leukemia 3.77% | MOLT-4 leukemia 4.87% | SR leukemia -5.9% | RPMI-8226 leukemia -19.8% | OVCAR-8 ovarian -59.6% | OVCAR-5 ovarian -44.7% | IGROV1 ovarian -64.3% | NCI/ADR-RES ovarian -29.6%
inactive: EKVX NSCLC 20.6% | TK-10 renal 28.6% | CAKI-1 renal 11.5% | OVCAR-4 ovarian 18.4% | SK-OV-3 ovarian 49.5% | HS 578T breast 16.1%

CCOC(=O)c1sc(N/N=C(\C)c2ccc3c(c2)Nc2ccccc2S3)nc1C
inactive: SK-MEL-2 melanoma 10.7% | EKVX NSCLC 26.1% | SN12C renal 51.3% | UO-31 renal 29.4% | TK-10 renal 36.8% | ACHN renal 16.9% | CAKI-1 renal 32.2% | A498 renal 30.6% | CCRF-CEM leukemia 32.4% | MOLT-4 leukemia 14.8% | SR leukemia 18.8% | RPMI-8226 leukemia 20.1% | OVCAR-8 ovarian 38.7% | OVCAR-5 ovarian 30.6% | OVCAR-4 ovarian 44.1% | SK-OV-3 ovarian 68.5% | IGROV1 ovarian 39.6% | OVCAR-3 ovarian 46.1% | HS 578T breast 30.9% | NCI/ADR-RES ovarian 28.8%

COc1cnc2c(c1)C(=O)c1c-2n(CCCNC(C)C)c(=O)c2cc(OC)c(OC)cc12
active: ACHN renal 3.23% | SR leukemia 2.52% | RPMI-8226 leukemia -14.8% | OVCAR-3 ovarian 5.2%
inactive: SK-MEL-2 melanoma 107% | EKVX NSCLC 92.6% | SN12C renal 25% | UO-31 renal 29.5% | TK-10 renal 87.6% | CAKI-1 renal 15.2% | A498 renal 105% | CCRF-CEM leukemia 16.2% | MOLT-4 leukemia 16.5% | OVCAR-8 ovarian 37% | OVCAR-5 ovarian 70.8% | OVCAR-4 ovarian 28.2% | SK-OV-3 ovarian 22.1% | IGROV1 ovarian 32% | NCI/ADR-RES ovarian 29.1%

O=C(NCCCCCCCCCC[P+](c1ccccc1)(c1ccccc1)c1ccccc1)c1ccc(-n2nc(-c3ccccc3O)nc2-c2ccccc2O)cc1
active: SK-MEL-2 melanoma -79.6% | EKVX NSCLC -90% | SN12C renal -76.4% | UO-31 renal -84.3% | TK-10 renal -91.1% | ACHN renal -98.6% | CAKI-1 renal -68.5% | A498 renal -75.1% | CCRF-CEM leukemia 4.27% | MOLT-4 leukemia -10.4% | SR leukemia 1.87% | RPMI-8226 leukemia 1.07% | OVCAR-8 ovarian -22.2% | OVCAR-5 ovarian -94% | OVCAR-4 ovarian -51.8% | SK-OV-3 ovarian -71.5% | IGROV1 ovarian -75.7% | HS 578T breast -22.1%
inactive: NCI/ADR-RES ovarian 37.4%

CN1C(=O)N(C)C2SC(N/N=C/c3ccc(F)cc3)=NC21 (configuration not stated)
active: OVCAR-3 ovarian -41.9%
inactive: SK-MEL-2 melanoma 26.5% | EKVX NSCLC 77.2% | SN12C renal 52.5% | UO-31 renal 47.7% | TK-10 renal 72.4% | ACHN renal 60.1% | CAKI-1 renal 46.3% | A498 renal 57.6% | CCRF-CEM leukemia 40.3% | MOLT-4 leukemia 45.4% | SR leukemia 11.7% | RPMI-8226 leukemia 77% | OVCAR-8 ovarian 66.8% | OVCAR-5 ovarian 77.9% | OVCAR-4 ovarian 77.2% | SK-OV-3 ovarian 61.8% | IGROV1 ovarian 46% | NCI/ADR-RES ovarian 13%
